Sampled rows, rich in hits. Any-hit rate of the full collection: about 2.4%.
AmpC inh det: inhibitors of E. coli AmpC beta-lactamase with detergent | AID 584 | 71,000 compounds, 0.09% hits | purified AmpC, nitrocefin hydrolysis with detergent | Potency, µM (highest dose often 28.7 µM); active = well fitted curve in the direction sought with a large enough effect; inconclusive = small, poorly fitted or top-dose-only effect
Target sequence (P00811 whole entry, looked up): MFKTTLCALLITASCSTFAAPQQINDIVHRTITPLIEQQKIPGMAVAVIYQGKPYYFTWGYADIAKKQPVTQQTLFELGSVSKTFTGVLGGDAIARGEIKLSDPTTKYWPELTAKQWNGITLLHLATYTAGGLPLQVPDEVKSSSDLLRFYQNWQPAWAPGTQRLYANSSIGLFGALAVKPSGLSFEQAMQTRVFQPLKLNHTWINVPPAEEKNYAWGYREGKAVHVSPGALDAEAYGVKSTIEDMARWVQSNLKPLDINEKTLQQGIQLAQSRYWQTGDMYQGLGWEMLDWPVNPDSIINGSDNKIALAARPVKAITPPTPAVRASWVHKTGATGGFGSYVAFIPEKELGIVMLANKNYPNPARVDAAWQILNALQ
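E. coli AmpC (5.3 nM) in 20 mM phosphate pH 7.0 with 0.01% Triton X-100, preincubated 15 min RT with compound; nitrocefin (2 uL of 800 uM stock) hydrolysis followed by 480 nm absorbance every 20 s over 4 min.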
LT uptake inh: inhibitors of anthrax lethal toxin internalization. Cells, anthrax lethal toxin internalization, FRET ratio (460/530). Potency, µM (titrated, usually from 40 µM), most hits filed as inhibitors. 70,000 compounds, 0.67% hits. AID 912; also: nearly all actives have a fitted effect of over 50% in size
SmPrx2 inh: blocks S. mansoni peroxiredoxin 2 enzymatic activity | S. mansoni Prx2 activity coupled to TGR/GSH (TGR is thioredoxin glutathione reductase), NADPH fluorescence loss, qHTS | Potency, µM | 65,000 compounds, 0.07% hits | AID 448
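Purified S. mansoni TGR and Prx2 in pH 7.4 phosphate buffer with EDTA and Tween-20 were preincubated with compounds for 15 min. Further NADPH/GSH was added, then a 2.5 mM H2O2 aliquot initiated turnover, followed kinetically by NADPH fluorescence.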
AmpC nodet inh: blocks E. coli AmpC beta-lactamase in absence of detergent; AmpC nitrocefin hydrolysis, absorbance 480 nm, no detergent; AID 585; Potency, µM (titrated, usually from 28.7 µM); 71,000 compounds, 1.8% hits
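AmpC, 20 mM phosphate pH 7.0; 15 min cpd preinc, RT; start with nitrocefin (800 uM stock); A480 kinetic read, 20 s intervals, 4 min. No-enzyme wells = negative control.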
A number is an active result; 0 = inactive; ? = inconclusive; - = not tested or not shown; ! = not active in a repeat; [ ] = remark or other dose. Unless noted, calls follow the shape of the full dose curve.

SMILES	AmpC inh det	LT uptake inh	SmPrx2 inh	AmpC nodet inh
CCc1ccc(NC(=O)Cn2c(SC)nc3ccccc32)cc1	0	?	0	0
CC(C)=C[C@H]1[C@@H](COC(=O)c2ccccc2Cl)C1(C)C	0[5.75 µM]	0[8 µM]	0	0[5.75 µM]
CCCCN(CCCC)CCn1cnc2c([nH]c3ccc(OC)cc32)c1=O	0	0	0	4µM[single pt active]
COc1cccc2c1[C@@H]1CN(CCCCn3c(=O)[nH]c4c(sc5ncc(-c6ccccc6)nc54)c3=O)C[C@H]1CO2	0	25µM	0	0
NC(=O)C1(N2CCCCC2)CCN(C(=O)c2cccs2)CC1	0	0	0	4µM[single pt active]
CCOC(=O)C[C@@H](C(=O)OCC)[C@@H]1CCCCC1=O	-	0[8 µM]	-	-
NC(=NCc1ccc(Cl)c(Cl)c1)NC(=O)c1nc(Cl)c(N)nc1N	0	?	0	12.6µM[single pt active]
O=C(Nc1nc2c(s1)CCCC2)c1ccc2ncsc2c1	0	10µM	0	0
COc1ccc(-c2nc3cnc(N4CCOCC4)nc3n(C[C@H]3CCCO3)c2=O)cc1	0	?	0	0
CN(C)c1ncc2nc(-c3ccc(Cl)cc3)c(=O)n(Cc3cccs3)c2n1	0	?	0	0
CCCCNC(=O)CS(=O)Cc1nc(-c2cccc(C)c2)oc1C (stereo unspecified)	0	0	0	4µM[single pt active]
Cc1oc(-c2ccccc2F)nc1CS(=O)CC(=O)NCc1ccc2c(c1)OCO2 (stereo unspecified)	0	0	0	4µM[single pt active]
O=C(NCCC1=CCCCC1)C1CCN(S(=O)(=O)c2cccs2)CC1	0	0	0	0
O=c1cc(CF)[nH]c(=S)[nH]1	0[5.75 µM]	0[8 µM]	0	0[5.75 µM]
COc1cccc(-c2nn(C)c3sc(C(=O)N4CCOCC4)cc23)c1	0	0	0	0
CCCCNc1nc(N(C)c2ccccc2)nc(-n2ccnc2)n1	0	13µM	0	0
COc1ccccc1CCn1c(=O)c(-c2cc(F)cc(F)c2)nc2cncnc21	0	0	0	0
N[C@H](CO)C(=O)NCC(=O)O	0[5.75 µM]	0[8 µM]	0	0[5.75 µM]
COc1ccc(-c2cc(CCCC(=O)NCc3ccccn3)no2)cc1	0	0	0	3.2µM[single pt active]
O=C(Nc1ccc([N+](=O)[O-])cc1Cl)c1cc(Cl)ccc1O	0	0.25µM	0	0
Cn1nnnc1SCC1=C(C(=O)O)N2C(=O)[C@@H](NC(=O)[C@@H](O)c3ccccc3)[C@@H]2SC1	0	0[3.58 µM]	0	0
CO[C@]1(NC(=O)C2SC(=C(C(N)=O)C(=O)O)S2)C(=O)N2C(C(=O)O)=C(CSc3nnnn3C)CS[C@H]21 (stereo partly specified)	2µM	0.5µM	0	?
C#CCCCO/N=C1/C[C@@H](O)[C@@H](O)[C@@H]2[C@@H]3C(=O)N(c4cccc(Oc5ccccc5)c4)C(=O)[C@H]3CC[C@H]12	-	0[1.6 µM]	-	-
COc1ccc(-c2cc(CCCC(=O)NCCc3ccc(OC)cc3OC)no2)cc1	0	-	0	0
CCNc1ncc2nc(-c3cccc(C#N)c3)c(=O)n(CCC#N)c2n1	0	?	0	0
SMILES	AmpC inh det	LT uptake inh	SmPrx2 inh	AmpC nodet inh
CC(=O)OCC1=C(C(=O)O)N2C(=O)[C@@H](N)[C@@H]2SC1	?	0[3.58 µM]	0	5µM
COc1ccc(CNc2nc(-c3ccc(N(C)C)cc3)nc3ccccc23)c(OC)c1	0	?	0	0
CCCC(=O)N1CCN(c2ccc(NC(=O)c3cc4ccccc4o3)cc2Cl)CC1	0	6.31µM	0	0
COc1ccc(-c2cc([C@H](O)[C@@H]3CCCCN3)c3ccccc3n2)cc1	0[5.75 µM]	0[8 µM]	0	0[5.75 µM]
Cc1ccc(-n2ncc3c(=O)[nH]c(SCC(=O)N4CCOCC4)nc32)cc1	0	0	0	0
CS(=O)(=O)N1CCC[C@@]2(CCN(c3ccccn3)C2)C1	0	?	0	0
O=C(c1cccc(F)c1)N1CCC2(CCN(Cc3cc(C(F)(F)F)cc(C(F)(F)F)c3)CC2)CC1	0	0	0	0
CCNc1ncc2nc(C)c(=O)n(Cc3cccs3)c2n1	0	0	0	0
O=C(NCCN1C(=O)C2C3C=CC(C3)C2C1=O)NCc1ccccc1 (stereo unspecified)	0	0	0	4µM[single pt active]
COc1ccc(/C=C/C2=CC3(C)CC2(C)C(c2ccc(OC)cc2)CC3=O)cc1 (stereo unspecified)	-	0[8 µM]	-	-
O=C(c1ccc(Cl)cc1)c1ccccc1C(=O)N1CCOCC1	0	0	0	0
c1ncc(-c2ccoc2)c(NC2CC2)n1	0	?	0	0
Cc1cccc(-n2nc3c(c2NC(=O)c2ccc(Br)o2)CSC3)c1	0	?	0	10µM
O=C(CSc1nnc2c(n1)[nH]c1ccc(F)cc12)OCc1ccccc1	0	0	0	10µM
O=C(O)c1cccc([As]=[As]c2cccc(C(=O)O)c2)c1 (stereo unspecified)	0[5.75 µM]	?	0.25	0[5.75 µM]
O=C(NCc1ccc2c(c1)OCO2)C1CCCN(S(=O)(=O)c2cccc3nonc23)C1 (stereo unspecified)	0	0	0	10µM[single pt active]
O=c1c(-c2cc(F)cc(F)c2)nc2cnc(N3CCOCC3)nc2n1C1CC1	0	?	0	0
CCCn1c(-c2ccc(F)cc2)nc2c(N3CCN(Cc4nc(OC)cc(OC)n4)CC3)nc(C)nc21	0	?	-	0
Oc1cc(Cl)c(Cl)cc1Cl	0	?	-	0
COC(=O)c1ccc2c(c1)N(C)CCS2	0	0	-	4µM[single pt active]
COCCn1c(=O)c(C)nc2cnc(N3CCOCC3)nc21	0	0	0	0
O=[N+]([O-])c1cccc(I)c1	0	?	-	0
COc1ncc2nc(-c3ccccc3)c(=O)n(-c3ccccc3)c2n1	0	?	0	0
N[C@@H](C(=O)O)[C@H](O)C(=O)O	0	0	0	0
COc1ccc(N(CC(=O)O)N=O)cc1	0[5.75 µM]	0[8 µM]	0	0[5.75 µM]
SMILES	AmpC inh det	LT uptake inh	SmPrx2 inh	AmpC nodet inh
NC(=O)SCC(=O)Nc1ccc(Cl)c(Cl)c1	0	0	-	5µM
O=C(CSc1nc2ccccc2c(=O)[nH]1)N1CCCCC1	0	0	0	4µM[single pt active]
COc1ccc(-c2nc(CS(=O)CC(=O)NCc3ccc4c(c3)OCO4)c(C)o2)cc1 (stereo unspecified)	0	0	0	0
COc1cccc([C@@H]2Oc3ccc(OC)cc3/C(=N/O[C@@H](C)CN3CCCc4nc(C)c(C)cc43)[C@@H]2O)c1	-	0[1.6 µM]	-	-
COc1cc(C(=O)OCC(=O)Nc2cc(C)on2)ccc1OCc1ccccc1Cl	0	0	0	12.6µM
CC(=O)N1CCC2(CC1)CCN(c1ccccn1)CC2	0	0	0	0
c1csc(Cc2nc(-c3ccc(-n4cccc4)cc3)no2)c1	0	0	0	13µM
O=C1OCCC1Sc1nnc(-c2ccco2)o1 (stereo unspecified)	0	0	6.5	0
COc1ccccc1NC(=O)CSc1nnc(Cn2c(=O)sc3ccccc32)n1C	0	0	0	4µM[single pt active]
N[C@@H](Cn1cc(F)c(=O)[nH]c1=O)C(=O)O	0	?	0	0
CC1CCN(c2c(NCc3ccc(C(=O)NCC4COc5ccccc5O4)cc3)c(=O)c2=O)CC1 (stereo unspecified)	0	0	0	4µM[single pt active]

Source: PubChem BioAssay (National Center for Advancing Translational Sciences (NCATS))
